# An excerpt weighted towards active compounds, which were near 0.47% of everything screened.
# UDG counter = counter-screen for AID inhibitors: uracil-DNA glycosylase inhibition. FRET deamination/UDG coupled assay, UDG read, 4 h. Potency, µM (titrated, usually from 115 µM), for inactives: at the highest dose activity change, negative = inhibition, hits mostly inhibitors. hit rate 0.14% among 91,000. AID 1347430; note: nearly all actives have a fitted effect of over 65% in size
# AID inh = blocks human AID cytidine deaminase activity. AID deamination FRET fluorescence, UDG-coupled, 4 h. Q9GZX7. hit rate 0.32% among 91,000. AID 1347428. Potency, µM (titrated, usually from 115 µM), usual class: inhibitors; note: nearly all actives have a fitted effect of over 25% in size
# Target sequence (Q9GZX7 whole entry, looked up): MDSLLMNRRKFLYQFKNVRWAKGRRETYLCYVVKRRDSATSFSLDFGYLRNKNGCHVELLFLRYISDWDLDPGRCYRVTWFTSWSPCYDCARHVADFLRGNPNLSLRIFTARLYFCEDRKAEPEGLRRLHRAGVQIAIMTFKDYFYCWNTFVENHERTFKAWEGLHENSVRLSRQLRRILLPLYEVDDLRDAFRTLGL
# * = called active by the depositor; i = inactive; ? = inconclusive; [ ] = dose if it differs, or a comment. Calls come from the whole dose curve; as a rule, active = well fitted curve in the direction sought with a large enough effect; inconclusive = small, poorly fitted or top-dose-only effect, or another doubt; inactive = no such curve, though single readings can be large; an effect the other way counts as inactive or inconclusive. % is set by controls: 0 for no effect and ±100 for the full control effect; potency is the fitted concentration of half-maximal effect.
SMILES,UDG counter,AID inh
Brc1c(Br)c(Br)c2n[nH]nc2c1Br,7%,40µM*
CC1CCN(S(=O)(=O)c2ccc(NC(=O)C3CC(=O)N(CCc4ccc(F)cc4)C3)cc2)CC1 (stereo unspecified),89µM*,i
Cc1ccc(Sc2c(C)nn(-c3ccccc3)c2OC(=O)CC(C)C)cc1,-19%,?
COc1ccccc1Nc1nn2c(=O)c3ccc(C(=O)NCc4cccs4)cc3nc2s1,-7%,i
COc1ccc(-c2nc(C)c(CCNC(=O)c3cccs3)s2)cc1OC,-9%,i
COc1ccccc1Cc1nc2ccccc2nc1SCC(=O)N1CCCCC1,89µM*,?
Cc1cccc(C(=O)NCc2nnc(SCC(=O)NCc3ccccc3)n2-c2ccccc2)c1,0%,i
Cc1ccc(Cc2c(C)nc3c(-c4ccccc4)c(C)[nH]n3c2=O)cc1,-5%,i
CCOc1ccc(S(=O)(=O)Nc2nc3ccccc3nc2Nc2ccc(OC)cc2)cc1,-1%,?
COc1cc(C(c2c(C)[nH][nH]c2=O)c2c(C)[nH][nH]c2=O)ccc1OC(=O)c1ccccc1OC,-14%,?
CC(C(=O)Nc1cc(Cl)cc(Cl)c1)N1CCN(c2ccc(O)cc2)CC1 (stereo unspecified),-4%,i
O=C(O)C/C(=C/c1cccnc1)c1nc2ccccc2s1,-9%,i
Cn1nc(C(F)(F)F)c(Cl)c1C(=O)Nc1sc2c(c1C#N)CCCC2,4%,i
O=C1c2ccccc2-c2onc3c(N4CCN(C5CCCCC5)CC4)cc(NCCO)c1c23,-4%,i
Cc1nc(SCC(=O)Nc2ccccc2Br)oc1C,-9%,i
Cc1cc(C)c(S(=O)(=O)N2CCN(Cc3nc4ccc(C)cc4o3)CC2)c(C)c1,89µM*,?
C1CCC(NCC2CCN(C3CC3)C2)C1 (stereo unspecified),-13%,i
Cc1ccc2nc(CN3CCN(S(=O)(=O)c4ccccc4)CC3)oc2c1,12%,i
Nc1c(S(=O)(=O)O)cc(Nc2ccc(Nc3nc(Cl)nc(Nc4ccc(S(=O)(=O)O)cc4)n3)c(S(=O)(=O)O)c2)c2c1C(=O)c1ccccc1C2=O,-19%,22µM*
CC(C)Oc1cccc(C2CC(=O)Nc3nc(N)sc32)c1 (stereo unspecified),-14%,28µM*
Cc1nc2nc(NC(=O)c3ccc(C(C)(C)C)cc3)[nH]n2c(=O)c1Cc1ccccc1,0%,?
COc1ccc(N2CCN(C(=O)c3cc4c(-c5ccccc5F)nn(C)c4s3)CC2)cc1,-10%,?
Cc1ccc(C)c(OCC(=O)Nc2ccc(Br)cc2C(=O)O)c1,2%,56µM*
Cc1cc(Nc2cccc(C(F)(F)F)c2)nc2ccc(NC(=O)Cc3ccc(Cl)cc3)cc12,-17%,35µM*
CCOC(=O)c1c(C)oc2nc(C)nc(N3CCN(c4cccc(C(F)(F)F)c4)CC3)c12,-7%,14µM*
SMILES,UDG counter,AID inh
CCSc1nc2sc3c(c2c(=O)n1-c1ccc(C)c(Cl)c1)CCN(C(C)=O)C3,?,i
CS(=O)(=O)Cc1ccc(CNCc2ccccc2Cl)cc1,16µM*,i
COc1ccc(-c2noc(CSc3nnc(C)n3-c3ccc(C)cc3)n2)cc1OC,?,i
CC(C)CCC1(C)NC(=O)N(c2ccc(Br)cc2)N1 (stereo unspecified),9%,i
Cc1ccc(C2C(C#N)=C(N)Oc3c2ccc2ccccc32)cc1 (stereo unspecified),-2%,i
COc1ccc(/C=C/C(=O)OCc2cc(=O)oc3cc(C)ccc23)cc1,8%,i
Cc1ccc2c(c1)cc(S(=O)(=O)c1ccccc1)c(=O)n2CC(=O)N1CCCC1,5%,i
CN1C(=O)Cc2cc(S(=O)(=O)CCC(=O)N3CCN(c4ccccc4F)CC3)ccc21,?,i
CCOC(=O)CSc1nc(-c2ccc(OCC)cc2)cc(C(F)(F)F)c1C#N,1%,i
Cc1oc(-c2ccc(Cl)cc2)nc1CS(=O)CC(=O)N1CCN(c2cccc(C(F)(F)F)c2)CC1 (stereo unspecified),-11%[57.5 µM],?
CC(C)Cc1nc2cccnc2n1C1CCN(S(=O)(=O)c2ccc3c(c2)CCCC3)CC1,79µM*,i
CCOC(=O)N1CCc2c(sc(NCc3ccc(N(C)C)cc3)c2C(=O)Nc2ccc(OC)cc2)C1,-29%,50µM*
CCn1cc2nc(SCc3ccc(C)cc3)n(CCc3ccccc3)c(=O)c2n1,-23%,?
Cc1ccc(C)c(Nc2nn3c(=O)c4ccc(C(=O)NCc5cccs5)cc4nc3s2)c1,-20%,40µM*
Cc1ccc(C)c(N2CCN(CCCNC(=O)c3cnn(-c4ccccc4)c3C3CCN(C(=O)OC(C)(C)C)CC3)CC2)c1,38%,i
Oc1ccc(-c2nc(-c3cc4ccccc4o3)cs2)cc1,-2%,i
COc1ccc(-c2noc(CSc3nnc(-c4ccncc4)n3-c3cccc(C)c3)n2)cc1OC,79µM*,?
Cc1ccc(NC(=O)c2cc(S(=O)(=O)N3CCCc4ccccc43)ccc2F)cc1F,?,i
COc1ccc(CNC(=O)c2cnc3sc(N4CCCC4)nn3c2=O)cc1OC,-9%,i
Cc1cc(/C=C/C(=O)c2cccs2)cc(C)c1O,10%,i

# Bioassay records (PubChem BioAssay)
